# VHR inh color: VHR1 phosphatase inhibitors, primary screen, biochemical, colorimetric, HTS; hit rate 0.7% among 50,000; recombinant VHR phosphatase, colorimetric substrate read-out; Dual specificity protein phosphatase 3 (Homo sapiens), P51452; inhibition, % at 20 µM; AID 1992, 2009; in the data active = inhibition above about 60%
# Target sequence (P51452 whole entry, looked up): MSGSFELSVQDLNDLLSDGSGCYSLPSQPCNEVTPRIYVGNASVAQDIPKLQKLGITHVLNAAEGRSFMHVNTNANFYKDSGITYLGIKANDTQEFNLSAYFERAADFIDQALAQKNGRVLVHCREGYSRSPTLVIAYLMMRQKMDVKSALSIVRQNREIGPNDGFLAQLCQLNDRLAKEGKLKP
# Numbers without * were called inactive. Shown is part of a subset that was picked to be rich in hits.
SMILES,VHR inh color
O=C1NN(c2ccccc2)C(=O)/C1=C/c1ccc(-c2ccc(F)cc2)o1,-15.1
CCc1ccc(C2Nc3ccccc3NC3=C2C(=O)CC(c2ccc(OC)c(OC)c2)C3)cc1 (stereo unspecified),115.4*
CC(Oc1ccc2oc(-c3ccccc3)c(C(=O)O)c2c1)C(=O)O (stereo unspecified),80.6*
Cc1cc(C)c(NC(=O)C2C3C4CCC(C4)C23)c(C)c1 (stereo unspecified),113.9*
O=C1NC(=O)N(c2ccccc2)C(=O)/C1=C\c1ccc(-c2cccc(C(=O)O)c2)o1,-24.5
COc1ccc(C2CC(=O)C3=C(C2)Nc2ccccc2NC3c2ccc(F)c(Br)c2)cc1 (stereo unspecified),115.9*
Cc1nc2ccccn2c1C(=O)NCc1ccc(Cl)cc1,15.6
CCOc1cccc(C2CC(=O)Nc3c2cc(Br)c2ccccc32)c1 (stereo unspecified),-3.4
CC(c1ccccc1)N1C(=O)/C(=C\c2ccc(Cl)cc2Cl)SC1=S (stereo unspecified),3.9
COc1cccc(OCCOc2ccc(/C=N/n3cnnc3)cc2)c1,109.6*
COc1ccc2c(c1OC)C(=O)OC2Nc1cc(C)ccc1O (stereo unspecified),1.6
CCCOC(=O)c1ccc(NC(=O)COc2ccc(OC)cc2)cc1,-14.0
CCCCC(=O)Nc1ccc(C(=O)OCCC)cc1,106.8*
CCOc1ccc(N=Cc2cc(Cl)ccc2OC)cc1,-12.3
O=c1c2ccccc2nc(-c2ccccc2)n1/N=C/c1cccs1,-29.0
O=C1CC(c2ccccc2)CC2=C1C(c1ccc(F)c(F)c1)Nc1ccccc1N2 (stereo unspecified),104.3*
CCOc1cc(/C=C2\SC(=S)N(NC(=O)c3ccccc3Cl)C2=O)ccc1O,-22.3
O=C1NN(c2ccc(F)cc2)C(=O)/C1=C\c1ccc(-c2cccc(C(=O)O)c2)o1,-10.4
CCN=C(NCC)SC1CC(=O)N(c2ccc(Cl)c(Cl)c2)C1=O (stereo unspecified),-22.0
Cc1ccc(C)n1-c1cc(C(=O)O)cc(C(=O)O)c1,25.9
COc1ccc(C2CC(=O)C3=C(C2)Nc2ccccc2NC3c2ccc3ccccc3c2)cc1 (stereo unspecified),10.6
CCOc1ccc2oc(-c3ccccc3)c(C(=O)O)c2c1,-21.4
COc1ccc(N2C(=O)/C(=C/c3ccc(-c4cc(C(=O)O)ccc4Cl)o3)C(=O)NC2=S)cc1,-8.0
O=C1NC(=O)N(c2cccc(Br)c2)C(=O)/C1=C/c1ccc(-c2ccc(C(=O)O)cc2)o1,99.7*
COc1ccc(N2C(=O)NC(=O)/C(=C/c3ccc(-c4cccc(Cl)c4)o3)C2=O)cc1,5.8
SMILES,VHR inh color
CCOC(=O)c1ccc2c(c1)C1C=CCC1C(c1cccc3ccccc13)N2 (stereo unspecified),40.4
O=C1NC(=Nc2ccc(Cl)c(Cl)c2)S/C1=C/c1ccccc1O,-28.5
O=C(c1cccnc1)N1CCN(C(=O)c2cccc(F)c2)CC1,6.2
CCOC(=O)c1c(-c2ccccc2)oc2ccc(OC(C)C(=O)OCC)cc12 (stereo unspecified),6.0
CCOc1cc(-c2ccc(OC)cc2)[o+]c2c1ccc1ccccc12,-24.3
Cc1ccc(C)n1-c1ccc(C(=O)O)c(Cl)c1,46.6
COc1cc([N+](=O)[O-])ccc1-c1ccc(/C=C2\C(=O)NC(=O)N(c3ccccc3)C2=O)o1,16.0
COc1ccc(-c2csc(N)c2C(=O)OC(C)C)cc1OC,-14.7
COc1ccc(CC2S/C(=N\N=C\c3ccc(C(C)C)cc3)NC2=O)cc1 (stereo unspecified),-7.6
O=c1c2ccccc2[nH]c(=S)n1Cc1ccccc1,-7.7
CCOC(=O)C(CCCCOc1cccc(OC)c1)C(=O)OCC,6.5
O=C(O)c1cccc2c1NC(c1cccc(Cl)c1Cl)C1CC=CC21 (stereo unspecified),-4.7
Cn1cccc1/C=C1/C(=O)NC(=S)N(c2ccc(Cl)cc2)C1=O,70.4*
Cc1cc(-c2ccc(/C=c3/sc4nc5ccccc5n4c3=O)o2)cc([N+](=O)[O-])c1C,-19.1
CCOc1cc(/C=N/n2cnnc2)ccc1OCCOc1cccc(C)c1,-3.3
COc1cccc(NC(=O)C2C3CCC4C(CCC32)C4(Cl)Cl)c1 (stereo unspecified),2.5
CCOC(=O)c1c(-c2ccc(OC)c(OC)c2)csc1N,98.5*
COc1cc(OC)cc(C(=O)Nc2sc3c(c2C(N)=O)CCC(C)C3)c1 (stereo unspecified),25.0
CC(=O)Oc1ccc2c(C(F)(F)F)cc(=O)oc2c1,-11.2
Cc1ccc(-c2ccc(OCC(=O)Nc3ccccc3C)cc2)cc1,-13.2
O=C(CSc1ncn[nH]1)Nc1ccc(C(=O)O)cc1,6.4
CC(C)(C)SCCN=C1NS(=O)(=O)c2cc([N+](=O)[O-])ccc21,-9.7
CCCOC(=O)c1ccc(NC(=O)CCC)cc1,110.7*
CCOc1cc(/C=N\n2cnnc2)ccc1OCCOCCOc1ccc(C)cc1,-6.7
CC(C)OC(=O)c1c(-c2ccccc2)csc1N,44.2
SMILES,VHR inh color
Cc1ccc(NC2=CC(c3ccc([N+](=O)[O-])cc3)N(c3ccc(C)cc3)C2=O)cc1 (stereo unspecified),-10.9
O=C(Nc1ccccc1)C1C2C3CCC(C3)C12 (stereo unspecified),-4.7
CCCNC(=O)C1CN1Cc1ccc(OC)cc1 (stereo unspecified),5.0
CC1=C/C(=N/S(=O)(=O)c2ccc(C)cc2)C=C(Cl)C1=O,58.2
O=C(CSc1ccccn1)Nc1ccccc1-c1ccccc1,-5.5
Brc1ccc(OCCOc2cccc(/C=N/n3cnnc3)c2)cc1,7.2
CC1=C(C(=O)OCCc2ccccc2)C(c2cc([N+](=O)[O-])ccc2Cl)CC(=O)N1 (stereo unspecified),-13.5
O=C1NC(=S)N(c2cccc(Cl)c2)C(=O)/C1=C/c1ccc(Cl)cc1,17.3
Cc1ccc2c(c1)NC(c1ccc(F)cc1)C1=C(CC(c3ccccc3)CC1=O)N2 (stereo unspecified),-27.8
Cc1cc2nn(-c3ccccc3)nc2cc1NC(=O)/C=C/c1ccccc1,-7.7
Cc1cc(/C=N/n2cnnc2)c(C)n1-c1ccc(F)cc1,-5.0
C1=C=CC(OCCOc2ccc(/C=N/n3cnnc3)cc2)=CC=1,-16.5
O=C1c2ccccc2-c2onc3c(N4CCN(c5ccccc5)CC4)ccc1c23,-0.3
COc1ccc(OC(C)C(=O)Nc2ccc(S(N)(=O)=O)cc2)cc1 (stereo unspecified),9.7
O=C(Nc1ccc(Cl)cc1)C1C2C3CCC(C3)C12 (stereo unspecified),118.0*
CCOC(=O)c1c(NC(=O)c2ccc(OCC(C)C)cc2)sc2c1CC(C)(C)OC2,-2.5
CCCCOc1ccc2nsnc2c1Cl,-12.1
O=C(O)C(Cc1ccccc1)N1C(=O)/C(=C/c2ccc(Cl)cc2Cl)SC1=S (stereo unspecified),82.8*
Cc1c(NC(=O)c2ccccc2N(Cc2ccccc2)S(C)(=O)=O)c(=O)n(-c2ccccc2)n1C,-56.3
COc1ccccc1Nc1nc(-c2ccc(C)cc2)cs1,7.8
O=C1NC(=S)N(c2cccc(Br)c2)C(=O)/C1=C/c1ccc(-c2ccc(C(=O)O)cc2)o1,92.5
Cc1cc(C)cc(N2C(=O)NC(=O)/C(=C\C=C\c3ccccc3)C2=O)c1,-3.2
Cc1ccc2c(c1)NC(c1ccc3c(c1)OCO3)C1=C(CC(c3ccccc3)CC1=O)N2 (stereo unspecified),117.5*
CCCOC(=O)c1ccc(NC(=O)c2cc(Cl)c(OC)c(Cl)c2)cc1,-10.8
COc1cc(Br)c(/C=C2\C(=O)NC(=S)N(c3ccccc3)C2=O)cc1OC,0.5
CC(C)=C1C(=O)NN(c2ccccc2)C1=O,82.7*
CC(NC(=O)C12CC3CC(CC(C3)C1)C2)C1CC2CCC1C2 (stereo unspecified),77.9

# Screens: PubChem BioAssay, Sanford-Burnham Center for Chemical Genomics
